# High-throughput results as filed in PubChem.
# The list is not random: actives were taken first. Their share in the collection is about 1.7%.
# PABP polyA inh = PABP poly(A) RNA binding inhibitors, primary screen, biochemical, fluorescence polarization, uHTS; Polyadenylate-binding protein 1 (Homo sapiens), P11940; calls only at 35 µM; 290,000 tested, 1% active; AID 2014, 2009;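 also: calls also rest on retests at 20 µM and on dose response follow-up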
# EBV gp42 inh = Epstein-Barr virus gp42 inhibitors, primary screen, biochemical, uHTS, fluorescence polarization | Glycoprotein 42 (Epstein-Barr virus (strain AG876)), Q1HVG2 | 220,000 tested, 0.42% active | inhibition, % (tested at 21.74 µM) | AID 1085, 2008 | Fluorescence polarization binding assay, mP read-out; in the data active = inhibition above about 50%
# MLLE-PAM2 inh = inhibitors of PABP1 MLLE–PAM2 peptide binding, primary screen, biochemical, fluorescence polarization, FITC-PAM2, GST-MLLE; inhibition, % at 20 µM; 360,000 tested, 0.36% active; AID 588489, 2011; in the data active = inhibition above about 35%, passing the limit was not always enough;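 also: plate controls were DMSO wells with GST-MLLE for no effect and wells lacking GST-MLLE protein for full effect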
# eIF4H inh = human eIF4H binding inhibitors, primary screen, translation initiation inhibitor project, biochemical, uHTS, fluorescence polarization. Eukaryotic translation initiation factor 4H (Homo sapiens), Q15056. inhibition, % at 35 µM. 290,000 tested, 0.94% active. AID 2012, 2009. eIF4H fluorescence polarization binding assay;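 also: calls also rest on retests at 20 µM and on dose response follow-up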
# eIF4E 4G PPI = eIF4E–eIF4G protein interaction inhibitors, primary screen, biochemical, uHTS, TR-FRET, eIF4GI fragment; TR-FRET eIF4E-eIF4GI(517-606) binding, 2 h; AID 782, 2007; 220,000 tested, 0.37% active; inhibition, % at 21.7 µM; Eukaryotic translation initiation factor 4E (Mus musculus) + Eukaryotic translation …;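 active = inhibition above about 30%, limit read from the data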;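 also: 0% = full FRET control wells and 100% = background wells lacking eIF4GI fragment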
# Active calls of the source: *; i = inactive; ? = inconclusive; nt = no result shown; + = active, no number; [ ] = dose if it differs, or a comment. Unless noted, no rule for the calls is given here.
SMILES,PABP polyA inh,EBV gp42 inh,MLLE-PAM2 inh,eIF4H inh,eIF4E 4G PPI
COC(=O)C1=NNC(C(=O)OC)C1c1ccccc1 (configuration not stated),nt,nt,2.8,nt,nt
O=C(NC(=S)Nc1cccc(Cl)c1N1CCCCC1)c1cccs1,i,-1.6,28.5,6.6,8.3
CCOc1ccc(-c2nn(-c3ccccc3)cc2/C=C2\SC(=S)N(C3CCS(=O)(=O)C3)C2=O)cc1 (configuration not stated),?,68.8*,60.5,?,1.7
CCOC(=O)C1=C(C)NC(C)=C(C(=O)OCC)C1c1cccs1,i,-3.6,9.3,-0.7,-5.5
CC(C)(C)c1ccc(NC(=O)C2CCCN(c3cnccn3)C2)cc1 (configuration not stated),i,nt,3.8,-0.4,nt
O=[N+]([O-])c1cccc(C(=S)N2CCN(c3ccccc3F)CC2)c1,i,-0.4,46.4*,12.2,3.8
COc1cc(C2Nc3cccc4cccc(c34)N2)ccc1OC(C)=O,+,-8.7,19.3,105.4*,-12.1
C=CCn1c(SCC(=O)c2cc(C)n(C(C)COC)c2C)nc2sc(C)c(C)c2c1=O (configuration not stated),i,-3.0,39.8*,-13.1,6.7
C[C@@H]1ON(C)[C@H]2C[C@H]3c4[nH]c5ccc(-c6ccc7c(c6)OCO7)cc5c4CCN3C(=O)[C@@H]12,nt,nt,-18.5,nt,nt
O=C(CSc1nnc(-c2ccco2)o1)c1ccc([N+](=O)[O-])cc1,i,-29.0,-88.1,-8.0,92.8*
CCOC(=O)c1cc(C)sc1/N=C/C1=C(O)CCCC1=O,+,-10.7,28.9,54.7*,-3.6
COc1ccc(C2C(C#N)=C(N)OC3=C2C(=O)CC(C)(C)C3)c([N+](=O)[O-])c1OC (configuration not stated),i,-5.8,45.1*,-8.1,-4.4
CC1C(C#N)=C(N)OC2=C1C(=O)CC(c1ccccc1)C2 (configuration not stated),i,2.7,-0.7,3.4,-3.5
COc1ccc(S(=O)(=O)NC(N)=NCCc2ccccc2)cc1,i,0.6,2.2,-6.7,-2.2
CC(=O)c1ccc2cccc3c2c1N=CN3C,i,16.3,17.4,72.3*,6.5
COc1ccc(/C(O)=C/c2nc3ccccc3n(-c3ccccc3)c2=O)cc1,i,58.6*,-77.7,127.3,nt
N#Cc1c(Cl)c(Cl)c2nnc(-c3ccc(Br)cc3)n2c1Cl,i,44.0,nt,26.8,36.1*[fluorescence artefact?]
COc1nccnc1NS(=O)(=O)c1ccc(NC(=S)NC(=O)/C=C/c2ccccc2)cc1,i,2.4,45.5*,1.0,-2.5
CC1CCc2ccccc2N1C(=N)N(C)C (configuration not stated),i,5.9,-6.6,-10.7,-8.5
O=c1c2ccccc2nc2sc(Nc3cccc(Cl)c3)nn12,nt,nt,-19.2,nt,nt
O=C(O)C1Sc2[nH]c(=O)sc2C2c3cc(Br)ccc3OC(=O)C12 (configuration not stated),?,12.2,17.9,?,-2.9
COc1ccc(N2CCN(c3oc(-c4ccco4)nc3C#N)CC2)cc1,i,-12.0,6.0,100.5*,-2.4
COc1cc(C(=O)N2CCN(S(=O)(=O)c3cccc(F)c3)CC2)ccc1OCC(=O)N1CCOCC1,nt,nt,-10.9,nt,nt
CCOC(=O)c1cc2n(c1/N=C/N(C)C)-c1ccccc1C2=O,i,151.4*,77.1,2.4,0.0
O=C(COC(=O)c1cncc(Br)c1)NCc1ccco1,+,45.5,6.8,97.1*,-7.2
SMILES,PABP polyA inh,EBV gp42 inh,MLLE-PAM2 inh,eIF4H inh,eIF4E 4G PPI
CCN(CC)c1ccc(/C=N/NC(=O)c2cccc(S(=O)(=O)Nc3ccccc3OC)c2)cc1,i,-63.1,4.3,51.9*,-0.4
CCc1ccc(/C=C2\Oc3cc(OS(C)(=O)=O)ccc3C2=O)cc1,i,-1.3,5.6,-4.5,2.8
NS(=O)(=O)c1ccc(N=Nc2ccc(=O)[nH]c2O)cc1,+,0.7,-4.7,90.2*,37.2*
O=C(NCc1ccccc1)c1cc(C2CCCN(C(=O)CCCc3ccccc3)C2)on1 (configuration not stated),nt,nt,5.8,nt,nt
Cc1ccc(OCC(=O)Nc2nnc(S(=O)(=O)N3CCC(C)CC3)s2)cc1,i,nt,-27.8,62.9*,nt
O=C(O)CCC(=O)Nc1ccc2c(c1)Cc1cc(NC(=O)CCC(=O)O)ccc1-2,i,nt,7.3,58.6*,nt
Cc1cccc(NC(=O)C(NS(=O)(=O)c2ccc3c(c2)CCC(=O)N3)c2ccccc2)n1 (configuration not stated),i,-27.1,44.1*,-2.0,-2.5
O=C1NC(=Nc2ccccc2Cl)S/C1=C\c1cc([N+](=O)[O-])ccc1O,+,nt,-89.3,66.3,nt
